# Assay results published in ChEMBL document CHEMBL1961873, “Compounds: GSK PKIS; Assays: Nanosyn kinase panel” (2012).
# Target: T1, Serine/threonine-protein kinase BRSK1 (Homo sapiens) (UniProt Q8TDC3);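 note: each value is a mean percent inhibition of BRSK1 kinase activity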
# T1 sequence (whole entry): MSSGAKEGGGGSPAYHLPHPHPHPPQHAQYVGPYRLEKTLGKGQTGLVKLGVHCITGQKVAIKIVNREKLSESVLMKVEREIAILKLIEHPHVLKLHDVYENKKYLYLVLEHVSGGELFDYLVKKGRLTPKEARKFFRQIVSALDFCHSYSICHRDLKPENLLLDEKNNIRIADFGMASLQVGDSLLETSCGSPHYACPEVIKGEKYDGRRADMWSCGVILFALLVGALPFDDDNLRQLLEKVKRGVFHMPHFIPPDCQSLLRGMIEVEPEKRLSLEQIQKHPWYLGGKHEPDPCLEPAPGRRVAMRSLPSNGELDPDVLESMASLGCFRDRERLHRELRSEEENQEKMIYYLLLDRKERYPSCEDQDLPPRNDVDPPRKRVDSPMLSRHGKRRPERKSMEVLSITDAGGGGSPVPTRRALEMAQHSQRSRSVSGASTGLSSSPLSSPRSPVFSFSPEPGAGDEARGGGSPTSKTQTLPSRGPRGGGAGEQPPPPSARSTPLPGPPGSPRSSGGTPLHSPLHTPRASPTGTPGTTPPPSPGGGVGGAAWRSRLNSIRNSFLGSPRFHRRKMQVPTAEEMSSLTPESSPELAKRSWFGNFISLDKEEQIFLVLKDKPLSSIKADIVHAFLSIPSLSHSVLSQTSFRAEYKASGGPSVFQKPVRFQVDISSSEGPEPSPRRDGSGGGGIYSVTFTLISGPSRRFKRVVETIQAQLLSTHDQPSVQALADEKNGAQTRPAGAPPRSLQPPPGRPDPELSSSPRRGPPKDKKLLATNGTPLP
# Conditions: at 1 µM
row,SMILES,inhibition
1,CCn1c(-c2nonc2N)nc2c(C#CC(C)(C)O)nc(O[C@@H](CN)c3ccccc3)cc21,38.4%
2,Nc1nonc1-c1nc2cnccc2n1C1CCCCC1,4.25%
3,CCn1c(-c2nonc2N)nc2c(C#CC(C)(C)O)ncc(OCC3CCNCC3)c21,6.72%
4,NC(=O)c1sc(-n2cnc3cc(C(F)(F)F)ccc32)cc1OCc1ccccc1Br,3.25%
5,Cc1cc(-c2ccco2)cc(C)c1/C=C/c1cncc(-c2nn[nH]n2)c1,1.13%
6,NS(=O)(=O)c1ccc(-c2ccc3c(NC(=O)C4CC4)n[nH]c3c2)cc1,6.53%
7,COc1cc(C=NNc2ncnc3c2cnn3Cc2ccccc2)ccc1O,1.48%
8,COc1cc2c(cc1Nc1nc(Nc3ccsc3C(N)=O)c3cc[nH]c3n1)N(C(=O)CN(C)C)CCC2,1.57%
9,COc1cccc(COc2cc(-n3cnc4ccccc43)sc2C(N)=O)c1,5.63%
10,NS(=O)(=O)c1ccc(N/C=C2\C(=O)Nc3ccc4ncsc4c32)cc1,53.1%
11,COc1cccc(-n2ncc3c(N/N=C/c4ccncc4)ncnc32)c1,52.5%
12,CCn1c(-c2nonc2N)nc2c(C#CC(C)(C)O)ncc(OC[C@@H]3CCCN3)c21,1.83%
13,Fc1ccc(-c2ncn(C3CCNCC3)c2-c2ccnc(Oc3ccccc3)n2)cc1,-0.55%
14,CCn1c(-c2nonc2N)nc2c(C#CCN)ncc(OCCCN)c21,10.3%

# Target: T2, Serine/threonine-protein kinase BRSK2 (Homo sapiens) (UniProt Q8IWQ3)
# T2 sequence (whole entry): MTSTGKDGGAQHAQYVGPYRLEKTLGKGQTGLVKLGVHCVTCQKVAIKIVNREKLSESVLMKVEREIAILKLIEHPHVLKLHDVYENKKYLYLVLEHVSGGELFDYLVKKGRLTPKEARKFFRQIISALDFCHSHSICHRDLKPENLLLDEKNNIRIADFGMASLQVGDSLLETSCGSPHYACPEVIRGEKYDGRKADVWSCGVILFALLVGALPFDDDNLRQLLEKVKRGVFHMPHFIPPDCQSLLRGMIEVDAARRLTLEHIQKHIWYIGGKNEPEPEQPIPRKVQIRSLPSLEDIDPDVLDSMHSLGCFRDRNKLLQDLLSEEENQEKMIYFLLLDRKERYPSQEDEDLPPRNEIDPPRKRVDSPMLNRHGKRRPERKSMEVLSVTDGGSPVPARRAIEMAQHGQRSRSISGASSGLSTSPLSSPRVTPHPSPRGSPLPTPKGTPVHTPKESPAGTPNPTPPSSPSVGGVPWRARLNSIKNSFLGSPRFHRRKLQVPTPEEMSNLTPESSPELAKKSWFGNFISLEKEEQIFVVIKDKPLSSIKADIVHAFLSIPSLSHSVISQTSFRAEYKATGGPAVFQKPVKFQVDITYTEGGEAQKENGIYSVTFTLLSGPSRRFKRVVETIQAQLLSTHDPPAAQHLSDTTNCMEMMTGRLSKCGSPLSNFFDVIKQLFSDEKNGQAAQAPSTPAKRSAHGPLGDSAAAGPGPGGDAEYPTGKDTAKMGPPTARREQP
# Conditions: at 0.1 µM
row,SMILES,inhibition
1,CCn1c(-c2nonc2N)nc2c(C#CC(C)(C)O)nc(O[C@@H](CN)c3ccccc3)cc21,13.7%
2,Nc1nonc1-c1nc2cnccc2n1C1CCCCC1,0.61%
3,CCn1c(-c2nonc2N)nc2c(C#CC(C)(C)O)ncc(OCC3CCNCC3)c21,2.53%
4,NC(=O)c1sc(-n2cnc3cc(C(F)(F)F)ccc32)cc1OCc1ccccc1Br,2.43%
5,Cc1cc(-c2ccco2)cc(C)c1/C=C/c1cncc(-c2nn[nH]n2)c1,0.76%
6,NS(=O)(=O)c1ccc(-c2ccc3c(NC(=O)C4CC4)n[nH]c3c2)cc1,4.08%
7,COc1cc(C=NNc2ncnc3c2cnn3Cc2ccccc2)ccc1O,0.53%
8,COc1cc2c(cc1Nc1nc(Nc3ccsc3C(N)=O)c3cc[nH]c3n1)N(C(=O)CN(C)C)CCC2,0.73%
9,COc1cccc(COc2cc(-n3cnc4ccccc43)sc2C(N)=O)c1,0.26%
10,NS(=O)(=O)c1ccc(N/C=C2\C(=O)Nc3ccc4ncsc4c32)cc1,33%
11,COc1cccc(-n2ncc3c(N/N=C/c4ccncc4)ncnc32)c1,18.6%
12,CCn1c(-c2nonc2N)nc2c(C#CC(C)(C)O)ncc(OC[C@@H]3CCCN3)c21,0.98%
13,Fc1ccc(-c2ncn(C3CCNCC3)c2-c2ccnc(Oc3ccccc3)n2)cc1,0.01%
14,CCn1c(-c2nonc2N)nc2c(C#CCN)ncc(OCCCN)c21,7.19%

# Target: T2, Serine/threonine-protein kinase BRSK2 (Homo sapiens)
# Conditions: at 1 µM
row,SMILES,inhibition
1,CCn1c(-c2nonc2N)nc2c(C#CC(C)(C)O)nc(O[C@@H](CN)c3ccccc3)cc21,58.8%
2,Nc1nonc1-c1nc2cnccc2n1C1CCCCC1,6.14%
3,CCn1c(-c2nonc2N)nc2c(C#CC(C)(C)O)ncc(OCC3CCNCC3)c21,10.8%
4,NC(=O)c1sc(-n2cnc3cc(C(F)(F)F)ccc32)cc1OCc1ccccc1Br,8.5%
5,Cc1cc(-c2ccco2)cc(C)c1/C=C/c1cncc(-c2nn[nH]n2)c1,0.62%
6,NS(=O)(=O)c1ccc(-c2ccc3c(NC(=O)C4CC4)n[nH]c3c2)cc1,7.2%
7,COc1cc(C=NNc2ncnc3c2cnn3Cc2ccccc2)ccc1O,2.95%
8,COc1cc2c(cc1Nc1nc(Nc3ccsc3C(N)=O)c3cc[nH]c3n1)N(C(=O)CN(C)C)CCC2,-0.28%
9,COc1cccc(COc2cc(-n3cnc4ccccc43)sc2C(N)=O)c1,4.17%
10,NS(=O)(=O)c1ccc(N/C=C2\C(=O)Nc3ccc4ncsc4c32)cc1,62.4%
11,COc1cccc(-n2ncc3c(N/N=C/c4ccncc4)ncnc32)c1,60.1%
12,CCn1c(-c2nonc2N)nc2c(C#CC(C)(C)O)ncc(OC[C@@H]3CCCN3)c21,1.11%
13,Fc1ccc(-c2ncn(C3CCNCC3)c2-c2ccnc(Oc3ccccc3)n2)cc1,2.57%
14,CCn1c(-c2nonc2N)nc2c(C#CCN)ncc(OCCCN)c21,12.2%

# Target: Calcium/calmodulin-dependent protein kinase type 1D (Homo sapiens) (UniProt Q8IU85);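 note: reported figure is the mean inhibition of CAMK1D, from the GSK PKIS screening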
# Conditions: at 0.1 µM
# Calcium/calmodulin-dependent protein kinase type 1D (Homo sapiens), sequence (Q8IU85 whole entry, looked up): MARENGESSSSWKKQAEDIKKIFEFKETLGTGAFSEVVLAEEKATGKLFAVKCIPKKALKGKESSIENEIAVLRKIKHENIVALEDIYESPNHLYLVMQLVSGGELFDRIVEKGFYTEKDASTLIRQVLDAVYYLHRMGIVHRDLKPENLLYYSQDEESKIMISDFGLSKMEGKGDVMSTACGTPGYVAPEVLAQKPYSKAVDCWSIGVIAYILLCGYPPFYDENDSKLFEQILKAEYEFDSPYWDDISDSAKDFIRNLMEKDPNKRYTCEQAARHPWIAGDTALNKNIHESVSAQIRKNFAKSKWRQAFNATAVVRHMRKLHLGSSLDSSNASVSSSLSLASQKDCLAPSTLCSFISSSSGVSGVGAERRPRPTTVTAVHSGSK
row,SMILES,inhibition
1,CCn1c(-c2nonc2N)nc2c(C#CC(C)(C)O)nc(O[C@@H](CN)c3ccccc3)cc21,13.2%
2,Nc1nonc1-c1nc2cnccc2n1C1CCCCC1,0.69%
3,CCn1c(-c2nonc2N)nc2c(C#CC(C)(C)O)ncc(OCC3CCNCC3)c21,-0.03%
4,NC(=O)c1sc(-n2cnc3cc(C(F)(F)F)ccc32)cc1OCc1ccccc1Br,0.11%
5,Cc1cc(-c2ccco2)cc(C)c1/C=C/c1cncc(-c2nn[nH]n2)c1,0.45%
6,NS(=O)(=O)c1ccc(-c2ccc3c(NC(=O)C4CC4)n[nH]c3c2)cc1,-1.85%
7,COc1cc(C=NNc2ncnc3c2cnn3Cc2ccccc2)ccc1O,0.1%
8,COc1cccc(COc2cc(-n3cnc4ccccc43)sc2C(N)=O)c1,0.91%
9,NS(=O)(=O)c1ccc(N/C=C2\C(=O)Nc3ccc4ncsc4c32)cc1,0.05%
10,COc1cccc(-n2ncc3c(N/N=C/c4ccncc4)ncnc32)c1,0.07%
11,CCn1c(-c2nonc2N)nc2c(C#CC(C)(C)O)ncc(OC[C@@H]3CCCN3)c21,0.27%
12,Fc1ccc(-c2ncn(C3CCNCC3)c2-c2ccnc(Oc3ccccc3)n2)cc1,-1.05%
13,CCn1c(-c2nonc2N)nc2c(C#CCN)ncc(OCCCN)c21,-0.21%
